Hits are enriched below; roughly 19% of the tested compounds scored in any of these assays.
HT1080 IDH1KD tx – HT-1080 IDH1 knockdown cell toxicity (counter line); HT-1080 IDH1 knockdown viability, ATP luminescence, 48 h; Potency, µM (highest dose often 46.1 µM), without a hit: top-dose activity, negative = toxicity, usual class: cytotoxic; 360,000 tested, 2% active; AID 686971;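 note: potency is the fitted concentration of half-maximal effect; 0% = DMSO wells and -100% = cell-free medium wells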
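IDH1KD HT-1080 cells, 750/well, RPMI + 5% FBS; compound pinned after 2 h settling; 48 h, 37 °C; CellTiter-Glo luminescence; % activity normalised to DMSO and no-cell wells; curves fitted, classed by r2 and efficacy.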
DT40 TDP1 CPT – DT40-hTDP1 cell growth loss with CPT | chicken DT40 Tdp1-/-;hTDP1 cells + 20 nM CPT, ATP luminescence, 48 h | Potency, µM (titrated, usually from 46.2 µM), inactives show at the highest dose activity change, negative = growth inhibition, most hits filed as inhibitors | 420,000 tested, 12% active; note: potency is the fitted concentration of half-maximal effect; nearly all actives have a fitted effect of over 55% in size
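Chicken DT40 Tdp1-/- cells complemented with human TDP1, 400 cells/well, exposed to compounds plus 20 nM camptothecin for at least 48 h at 37 C; viability read as ATP content by CellTiter-Glo luminescence.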
IL1B secr inh – inflammasome signaling inhibition, IL-1 beta readout; activity change, % at 57.5 µM; AID 743279; 360,000 tested, 4.7% active; THP-1 LPS/ATP IL-1B secretion, AlphaLISA, 16 h; active compounds read low; in the data active = activity change below about -50%; inconclusive = mostly about -30% to -49%
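THP-1 cells pretreated 1 hr with compounds (up to 57.5 uM final), then stimulated with LPS (250 ng/mL final) plus ATP (1.25 mM final); secreted IL-1B measured by AlphaLISA after 16 hr, decreased signal indicating inhibition.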
TDP1 cell noCPT – qHTS for Inhibitors of human tyrosyl-DNA phosphodiesterase 1 (TDP1): qHTS in cells in absence of CPT; DT40 Tdp1-/- hTDP1 cells, no CPT, ATP luminescence, 48 h; Potency, µM (highest dose often 46.2 µM), for inactives: at the highest dose activity change, negative = growth inhibition, actives largely listed as inhibitors; 420,000 tested, 15% active; AID 686978, 2013; note: potency is the fitted concentration of half-maximal effect; nearly all actives have a fitted effect of over 55% in size
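Growth of hTDP1-complemented DT40 Tdp1-knockout cells is measured by ATP luminescence after at least 48 hr compound exposure at 37 °C, with DMSO substituting for the 20 nM CPT used in the parallel screen.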
HT1080NT lethal – kills 2HG-producing HT-1080-NT fibrosarcoma cells; HT-1080-NT fibrosarcoma viability, CellTiter-Glo ATP luminescence, 48 h; Potency, µM (doses to about 46.1 µM), for inactives: at the top dose activity, negative = less viability, usual class: cytotoxic; 360,000 tested, 1.6% active; AID 686970;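 note: NT is the 2HG producing partner of a matched IDH1 knockdown line; potency is the fitted concentration of half-maximal effect; 0% = DMSO-treated cells and -100% = media-only wells without cells; nearly all actives have a fitted effect of over 55% in size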
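HT-1080-NT fibrosarcoma cells (2HG-overproducing), 750 cells/well in RPMI with 5% FBS, dosed after 2 h and incubated 48 h at 37C. CellTiter-Glo luminescence normalized to DMSO and no-cell wells; concentration-response curves fitted and classed.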
uPA surface inh – blocks generation of uPA at the cell surface; 330,000 tested, 0.31% active; cell surface uPA generation assay, qHTS; Potency, µM (series often up to 38.3 µM), without a hit: top-dose activity change, negative = inhibition, usual class: inhibitors; active = well fitted inhibition curve with a large enough effect; inconclusive = small, poorly fitted or top-dose-only effect; inactive = no such curve, though single readings can be large or run the other way; tested in mouse RAW 264.7 cells; note: potency is the fitted concentration of half-maximal effect; nearly all actives have a fitted effect of over 55% in size
Active calls of the source: *; ! = not confirmed by another sample; [ ] = remark or other dose. Unless noted, calls come from the whole dose curve; as a rule, active = well fitted curve in the direction sought with a large enough effect; inconclusive = small, poorly fitted or top-dose-only effect, or another doubt; inactive = no such curve, though single readings can be large; an effect the other way counts as inactive or inconclusive. Unless noted, % is set by controls: 0 for no effect and ±100 for the full control effect.

O=C(O)C1C2CCC(O2)C1C(=O)NC1CCCCC1 (stereo not given) was read as HT1080 IDH1KD tx inconclusive, DT40 TDP1 CPT -7%, IL1B secr inh 77, TDP1 cell noCPT 2%, HT1080NT lethal -21% and uPA surface inh -10%.
Screening COc1cc(C(C)=O)ccc1OCc1cc(C(=O)N(C)CCC2CCCCO2)no1 (stereo not given) returned HT1080 IDH1KD tx -10%, DT40 TDP1 CPT -24%, IL1B secr inh 6, TDP1 cell noCPT inconclusive, HT1080NT lethal 3% and uPA surface inh 16%.
For C[N@+]12CCCC[C@@H]1CCC(=C(c1cccs1)c1cccs1)C2 the results were DT40 TDP1 CPT 27µM* and TDP1 cell noCPT 19µM*.
For C[n+]1c(-c2ccccc2)cc(CCCCc2cc(-c3ccccc3)[n+](C)c(-c3ccccc3)c2)cc1-c1ccccc1 the results were HT1080 IDH1KD tx inconclusive, DT40 TDP1 CPT 2.6µM*, IL1B secr inh -100*, TDP1 cell noCPT 5.2µM*, HT1080NT lethal inconclusive and uPA surface inh -4%.
For Cc1ccc(C2=NCC(=O)Nc3ccc(Br)cc32)cc1 the results were HT1080 IDH1KD tx -18%, DT40 TDP1 CPT 0%, IL1B secr inh 25, TDP1 cell noCPT inconclusive, HT1080NT lethal -13% and uPA surface inh -2%.
O=C1NCN(c2ccccc2)C12CCN(C(CCc1ccccc1)c1nnnn1-c1ccc3c(c1)OCCO3)CC2 (stereo not given) was read as HT1080 IDH1KD tx -29%, DT40 TDP1 CPT inconclusive, IL1B secr inh -18, TDP1 cell noCPT -113% and HT1080NT lethal inconclusive.
O=C(O)CC1OCC=C2CN3CCC45C6=CC(=O)C(=O)C([N+](=O)[O-])=C6NC4C1C2CC35 (stereo not given) was read as HT1080 IDH1KD tx 3%, DT40 TDP1 CPT 14µM*, IL1B secr inh 38, TDP1 cell noCPT 11µM*, HT1080NT lethal 0% and uPA surface inh 1%.
COc1ccc(CCNC(C)CCc2ccc(OC)cc2)cc1 (stereo not given) was read as HT1080 IDH1KD tx -26%, DT40 TDP1 CPT inconclusive, IL1B secr inh -64*, TDP1 cell noCPT inconclusive, HT1080NT lethal inconclusive and uPA surface inh -1%.
`Cc1cc(OCC(=O)N2CCC(C(=O)O)(c3ccccc3)CC2)c2c(C)c(C)c(=O)oc2c1` gave HT1080 IDH1KD tx -6%, DT40 TDP1 CPT -1%, IL1B secr inh 18, TDP1 cell noCPT -1%, HT1080NT lethal 0% and uPA surface inh 4%.
For CCC(c1nnnn1-c1ccc2c(c1)OCCO2)N1CCC2(CC1)C(=O)NCN2c1ccccc1 (stereo not given) the results were HT1080 IDH1KD tx -21%, DT40 TDP1 CPT 18µM*, IL1B secr inh -18, TDP1 cell noCPT 18µM* and HT1080NT lethal -23%.
`Cc1ccc(S(=O)(=O)N(CC(=O)NCCSc2ccc(Cl)cc2)c2ccccc2C)cc1` gave DT40 TDP1 CPT 21µM* and TDP1 cell noCPT 23µM*.
O=C1CC(c2ccccc2Br)c2c(c3ccccc3oc2=O)O1 (stereo not given) was read as DT40 TDP1 CPT 14% and TDP1 cell noCPT -3%.
`O=C(Cc1n[nH]c(=O)c2ccccc12)OCc1c(Cl)cccc1Cl` gave HT1080 IDH1KD tx -3%, DT40 TDP1 CPT inconclusive, IL1B secr inh 12, TDP1 cell noCPT inconclusive, HT1080NT lethal -18% and uPA surface inh 3%.
COC(=O)C1=C(c2ccc(C(C)=O)cc2)C[C@@H]2CC[C@H]1N2C(=O)NCc1ccc(F)cc1 was read as HT1080 IDH1KD tx 10%, DT40 TDP1 CPT -8%, IL1B secr inh 6, TDP1 cell noCPT inconclusive, HT1080NT lethal inconclusive and uPA surface inh 8%.
CC(C)(C)c1ccc(CSc2cnn(C(C)(C)C)c(=O)c2Cl)cc1 was read as HT1080 IDH1KD tx -28%, DT40 TDP1 CPT 0.16µM*, IL1B secr inh 45, TDP1 cell noCPT 0.033µM*, HT1080NT lethal -22% and uPA surface inh inconclusive.
For CC[C@H](C)[C@@H]1NC(=O)CNC(=O)c2csc(n2)[C@H](C(C)(C)O)OC(=O)C(C)(C)[C@H](CCCC(C)(Cl)Cl)OC(=O)c2csc1n2 the results were HT1080 IDH1KD tx 0.073µM*, DT40 TDP1 CPT 0.052µM*, IL1B secr inh -26, TDP1 cell noCPT 0.18µM* and HT1080NT lethal 2.1µM*.

Source: PubChem BioAssay (National Center for Advancing Translational Sciences (NCATS))
